{"source": "PubChem BioAssay AID602252", "about": "(Broad Institute, 2012)", "note": "Hit rate of the full screen: of about 300,000 compounds, about 2,700 (0.9%) were called active. The list comes from a sample in which actives are over-represented; it also holds similar structures and randomly drawn compounds. Unmarked numbers belong to inactive results.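 The calls were made as follows: active = mean inhibition of at least 30% with at least half of replicates also reaching 30%; inconclusive = no clear call, values can overlap the other calls; inactive = the rest.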"}
{"biological_target": "Golgi-associated PDZ and coiled-coil motif-containing protein (Homo sapiens) (UniProt Q9HD26)", "assay": "blockade of CAL PDZ-reporter peptide interaction – biochemical, fluorescence polarization, untagged CAL PDZ, HTS, primary screen (AID 602252);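 also: 0% = DMSO neutral control and 100% = excess unlabeled competitor peptide PRC23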", "conditions": "purified CAL PDZ, TMR-peptide fluorescence polarization, 1 h; at 24.9 µM; hits give high values"}
{"smiles": "CC(C)C[C@H]1CN([C@@H](CC(C)C)CN2CCC[C@@H]2CN2C(=O)C(=O)NC[C@@H]2Cc2ccccc2)C(=O)C(=O)N1CCc1ccccc1", "inhibition": "-2.72%"}
{"smiles": "CCN(CC)S(=O)(=O)c1ccc(Cl)c(C(=O)NCCN2CCOCC2)c1", "inhibition": "34.1% (active)"}
{"smiles": "CCOC(=O)c1nnn(-c2nc(OC)nc(N(C)C)n2)c1-c1ccccc1", "inhibition": "14.6%"}
{"smiles": "Cc1cccc(CC2(O)C(=O)Nc3ccccc32)n1", "note": "(stereo not drawn)", "inhibition": "3.12%"}
{"smiles": "O=[N+]([O-])c1cc2ccccc2nc1-c1ccccc1", "inhibition": "3.37%"}
{"smiles": "COc1ccc(CCNc2nc(-c3cccc(NC(C)=O)c3)cs2)cc1OC", "inhibition": "57.3% (active)"}
{"smiles": "CN(C)S(=O)(=O)c1cccc(NC(=O)Cc2ccsc2)c1", "inhibition": "56.9% (active)"}
{"smiles": "Cc1cc(=O)oc2cc(OCC(=O)Nc3nnc(C4CC4)s3)ccc12", "inhibition": "51.4% (active)"}
{"smiles": "C=CC[C@@H](Cc1ccc(F)cc1)C(=O)OC[C@H]1CCCN1C(=O)[C@H](CC=C)CC(=O)N(CCO)Cc1ccccc1", "inhibition": "-2.32%"}
{"smiles": "CC(=O)Nc1ccc(S(=O)(=O)NCC(=O)OCC(=O)c2ccc[nH]2)cc1", "inhibition": "-5.59%"}
{"smiles": "CS(=O)(=O)N(CC(=O)Nc1ccc(Cl)c(Cl)c1)C1CCCCC1", "inhibition": "51.4% (active)"}
{"smiles": "COC(=O)c1ccc(/C=C/c2c(-c3ccc(OC)cc3)sc3ccccc23)cc1", "inhibition": "0.974%"}
{"smiles": "COc1cc(/C=C2/C(=O)ON=C2C)ccc1OCc1ccccc1F", "inhibition": "-3.18%"}
{"smiles": "COc1ccccc1N1CCN(/N=C/c2ccc(O)cc2O)CC1", "inhibition": "77.6% (active)"}
{"smiles": "CCCc1cc(-c2n[nH]c(=S)n2Cc2ccccc2)cs1", "inhibition": "-5.83%"}
{"smiles": "CCCCNC(=O)C(C)N(CCN(C)C)C(=O)CCCCCN1C(=O)NC(c2ccc(Cl)cc2)C(C(=O)OCc2ccccc2)=C1C", "note": "(stereo not drawn)", "inhibition": "-7.11%"}
{"smiles": "CCC1([N+](=O)[O-])COC(c2ccc(C(C)C)cc2)OC1", "note": "(stereo not drawn)", "inhibition": "2.08%"}
{"smiles": "O=C(Nc1cccc(-c2nnc(-c3ccccc3)o2)c1)C1CCCO1", "note": "(stereo not drawn)", "inhibition": "-1.93%"}
{"smiles": "COc1ccc(C)cc1NC(=O)CSc1nnc(CC(=O)Nc2ccccc2F)n1C", "inhibition": "-5.79%"}
{"smiles": "CCN1CCN(CCNC(=O)c2ccc(/C=C3/Sc4ccccc4N(Cc4cccc(C)c4)C3=O)cc2)CC1", "inhibition": "-8.21%"}
{"smiles": "COc1ccccc1N1CCN(S(=O)(=O)c2ccc(Cl)cc2)CC1", "inhibition": "-4.05%"}
{"smiles": "Cc1ccc(CNC(=O)Cn2cnc3c(NCc4ccccc4)ncnc32)o1", "inhibition": "-0.092%"}
{"smiles": "COc1cc(O)c2c(=O)c3c(O)c(O)ccc3oc2c1OC", "inhibition": "-1.48%"}
{"smiles": "CCCNC(=O)c1c(Cl)cnn1-c1ccc(C)cc1", "inhibition": "4.34%"}
{"smiles": "O=C(CNC(=O)c1ccc(F)cc1)c1ccccc1", "inhibition": "-6.34%"}
{"smiles": "Cn1c(=O)c(C(=O)Nc2ncccn2)c(O)c2ccccc21", "inhibition": "35% (active)"}
{"smiles": "NC(=O)CSc1nnc(NC(=O)c2ccc3ccccc3c2)s1", "inhibition": "-4.05%"}
{"smiles": "O=C(N/N=C/c1ccc(OCc2ccccc2)cc1)c1ccc(O)cc1", "inhibition": "83.5% (active)"}
{"smiles": "CC(C)c1nc2ccc(C(=O)O)cc2[nH]1", "inhibition": "1.18%"}
{"smiles": "O=C(C1CCN(Cc2ccc(Cl)cc2)CC1)N1CCN(Cc2ccc3c(c2)OCO3)CC1", "inhibition": "2.38%"}
{"smiles": "COc1ccc(C(=O)CSc2nnc(COc3ccccc3)n2Cc2ccco2)cc1", "inhibition": "-1.09%"}
{"smiles": "Cc1ccc(S(=O)(=O)NCCC(=O)Nc2ccc(C)c(Cl)c2)cc1C", "inhibition": "-1.6%"}
{"smiles": "O=S(=O)(Nc1ccc2ccccc2c1)N1CCCCC1", "inhibition": "-5.99%"}
{"smiles": "COc1ccc(S(=O)(=O)N2C[C@H]3CON(C)[C@H]3C[C@H]2c2cccc(Br)c2)cc1", "inhibition": "-1.19%"}
{"smiles": "COc1ccc(CCNC(=O)COc2cc(C)cc3oc(=O)c(C)c(C)c23)cc1OC", "inhibition": "-1.33%"}
{"smiles": "CCC(=O)N1CCc2cc(Br)c(S(=O)(=O)NCCN3CCCCC3CC)cc21", "note": "(stereo not drawn)", "inhibition": "-29.4%"}
{"smiles": "COc1ccc(N=Cc2c(O)[nH]c3ccccc23)cc1OC", "inhibition": "0.564%"}
{"smiles": "FC(F)(F)Oc1ccc(NC(=S)NCc2ccccc2)cc1", "inhibition": "2.02%"}
{"smiles": "COC(=O)[C@]1(Cc2ccccc2)N[C@H](CN(C)S(=O)(=O)c2ccc(OC(F)(F)F)cc2)[C@@H]2C(=O)N(Cc3ccccc3)C(=O)[C@@H]21", "inhibition": "-5.9%"}
{"smiles": "COc1cc(/C=C/C(=O)OCC(=O)c2ccccc2)cc(OC)c1OC", "inhibition": "-8.15%"}
{"smiles": "COc1ccc2c(CC(=O)Nc3nnc(C4CC4)s3)coc2c1", "inhibition": "-1.76%"}
{"smiles": "O=C(NC1CCCCC1)N1CCc2[nH]c3ccccc3c2C1", "inhibition": "73.4% (active)"}
{"smiles": "Cn1cccc1C(=O)N1CCc2ccccc2C1", "inhibition": "91.2% (active)"}
{"smiles": "Cc1ccc(OCC(=O)Nc2ccc(-c3nc4ncccc4o3)cc2)cc1", "inhibition": "46% (active)"}
{"smiles": "O=C(COc1ccccc1F)Nc1nc(-c2ccccn2)cs1", "inhibition": "-7.77%"}
{"smiles": "COc1ccc(/C=C2\\SC(=N)N(c3ccc(F)cc3)C2=O)cc1", "inhibition": "-1.62%"}
{"smiles": "Cc1cc(C(F)(F)F)n2ncc(-c3ccccc3)c2n1", "inhibition": "50.2% (active)"}
{"smiles": "Cn1cncc1C#Cc1c(-c2ccsc2)sc2ccccc12", "inhibition": "-4.14%"}
{"smiles": "COc1cc(C(=O)CCc2ccc3c(c2)OCO3)cc(OC)c1OC", "inhibition": "-5.96%"}
{"smiles": "CC(C)Cc1nnc(NC(=O)CCc2ccccc2)s1", "inhibition": "-1.93%"}
{"smiles": "Cc1nc(N)[nH]c(=O)c1Oc1cccc(C(F)(F)F)c1", "inhibition": "71.1% (active)"}
{"smiles": "C=CCn1c(COc2ccccc2F)nnc1SCC(=O)N1CC(=O)Nc2ccccc21", "inhibition": "56% (active)"}
{"smiles": "Fc1ccc(-c2ccc(CNCc3ccccn3)o2)cc1Cl", "inhibition": "52.7% (active)"}
{"smiles": "OC(CNCc1ccc2c(c1)OCO2)COc1ccccc1", "note": "(stereo not drawn)", "inhibition": "-0.826%"}
{"smiles": "CC(C)(C)OC(=O)N(Cc1ccccc1)Cc1ccc(OCc2cccc(NC(=O)c3ccccc3)c2)cc1", "inhibition": "-1.04%"}
{"smiles": "CC(=O)c1c(C)[nH]c(C(=O)OCC(=O)Nc2c(C)cccc2C)c1C", "inhibition": "4.23%"}
{"smiles": "COc1ccccc1C(CNC(=O)c1ccc(C)c(S(=O)(=O)N2CCCCC2)c1)N(C)C", "note": "(stereo not drawn)", "inhibition": "-4.72%"}
{"smiles": "O=C(C[C@H]1C[C@H](C(=O)N2CCOCC2)[C@@]2(CCC3CCCC3)c3[nH]c4ccc(Cl)cc4c3CCN2C1=O)NCc1ccco1", "inhibition": "4.95%"}
{"smiles": "CC(=O)Nc1ccc(NC(=S)NC(=O)c2ccc([N+](=O)[O-])c(C)c2)cc1", "inhibition": "-0.773%"}
{"smiles": "CC(C)(C)S(=O)(=O)N1Cc2cc(CO)cc(CCO)c2[C@H]1CCO", "inhibition": "-1.94%"}
{"smiles": "CC(=O)c1ccc(NC(=O)C(C)OC(=O)c2ccc(NS(=O)(=O)c3ccc4[nH]c(=O)[nH]c4c3)cc2)cc1", "note": "(stereo not drawn)", "inhibition": "-8.65%"}
{"smiles": "O=[N+]([O-])c1ccc(NS(=O)(=O)c2ccccc2)c(Cl)c1", "inhibition": "-10.2%"}
{"smiles": "Cc1ccc(OCCNC(=O)c2cccc(S(=O)(=O)N3CCN(Cc4ccccc4)CC3)c2)cc1", "inhibition": "-4.14%"}
{"smiles": "O=C(NCCc1ccccc1)c1cccc(NC(=O)c2ccccc2)c1", "inhibition": "-3.44%"}
{"smiles": "O=C(NCc1ccccc1)c1cccc(NC(=O)C2CCCCC2)c1", "inhibition": "-1.61%"}
{"smiles": "OC(c1nc2ccc(F)cc2[nH]1)C(O)c1nc2ccc(F)cc2[nH]1", "note": "(stereo not drawn)", "inhibition": "37% (active)"}
{"smiles": "Cn1c(-c2ccccc2)c[n+]2c1CCCCC2", "inhibition": "-4.71%"}
{"smiles": "Cc1[nH]n(-c2ccccc2)c(=O)c1N=Nc1ccccc1C(=O)N1CCCCC1", "inhibition": "-3.5%"}
{"smiles": "Cc1c(NC(=O)CN(C)CC(=O)Nc2ccc(F)c(F)c2F)c(=O)n(-c2ccccc2)n1C", "inhibition": "-3.99%"}
{"smiles": "COc1ccc(C(CNC(=O)c2cccnc2SC)N2CCOCC2)cc1", "note": "(stereo not drawn)", "inhibition": "-3.62%"}
{"smiles": "C[C@H](NC(=O)c1ccccc1)C(=O)OCC(=O)c1c[nH]c2ccccc12", "inhibition": "-2.85%"}
{"smiles": "O=C(CNC(=O)c1cc(S(=O)(=O)N2CCOCC2)ccc1N1CCCC1)Nc1ccc(F)c(F)c1", "inhibition": "-2.42%"}
{"smiles": "N=c1c2c(-c3ccccc3)c(-c3ccccc3)oc2ncn1Cc1ccco1", "inhibition": "4.45%"}
{"smiles": "Cc1ccc(C(=O)C[n+]2cc(-c3ccccc3)n3c2CCCCC3)cc1", "inhibition": "-2%"}
{"smiles": "Cc1cccc(C=CC(=O)c2ccc(Cl)cc2)c1", "inhibition": "-5.84%"}
{"smiles": "COCC(=O)N(C)[C@H]1C[C@H]2c3cc(Oc4ccccc4C)ccc3CCN2C(=O)[C@H]1[C@H](C)O", "inhibition": "-3.46%"}
{"smiles": "COc1cc(/C=C/c2ccc(/C=C/c3cc(OC)c(OC)c(OC)c3)cc2)cc(OC)c1OC", "inhibition": "-6.47%"}
{"smiles": "Cc1cnc(NC(=O)CSc2c(Cl)cccc2Cl)s1", "inhibition": "-4.72%"}
{"smiles": "CCN(CC)S(=O)(=O)c1cccc(NC(=O)c2ccc(S(=O)(=O)N3CCCC3)cc2)c1", "inhibition": "-1.26%"}
{"smiles": "COc1cc(OC)cc(C(=O)NCC(=O)N2CCCCCCC2)c1", "inhibition": "59.5% (active)"}
{"smiles": "COc1ccc(Nc2ncnc3sc(C)cc23)cc1", "inhibition": "0.276%"}
{"smiles": "Cn1c(CCN2CCCCCC2)nc2cc(NC(=O)Nc3ccccc3)ccc21", "inhibition": "49.1% (active)"}
{"smiles": "O=C(Nc1ccc(N2CCOCC2)cc1)c1ccc(-c2ccccc2[N+](=O)[O-])o1", "inhibition": "-1.55%"}
{"smiles": "O=C(c1cccnc1)N(Cc1ccccc1)C(=O)c1cccnc1", "inhibition": "-4.97%"}
{"smiles": "CC(C)CNS(=O)(=O)c1ccc(CCC(=O)NCc2ccc(Cl)cc2)cc1", "inhibition": "0.426%"}
{"smiles": "COc1ccc(/C=C/c2noc(-c3ccccc3OC(C)=O)n2)cc1", "inhibition": "87% (active)"}
{"smiles": "O=C(c1cc(S(=O)(=O)N2CCOCC2)ccc1Cl)N1CCOCC1", "inhibition": "-1.76%"}
{"smiles": "C=CCn1c(SCc2ccccc2)nc2c1c(=O)[nH]c(=O)n2C", "inhibition": "-10.1%"}
{"smiles": "Cn1cccc1/C=C1\\SC(=O)N(CC(=O)Nc2ccc(F)cc2)C1=O", "inhibition": "-5.97%"}
{"smiles": "O=C(Nc1c(Br)cc2c(c1Br)Cc1ccccc1-2)C(F)(F)F", "inhibition": "-4.34%"}
{"smiles": "CCCC(O)(c1ccccc1)C(c1ccccc1)c1ccccn1", "note": "(stereo not drawn)", "inhibition": "-2.63%"}
{"smiles": "O=C(c1ccc2c(c1)C(=O)N(Cc1ccncc1)C2=O)N1CCN(S(=O)(=O)c2ccc(OC(F)(F)F)cc2)CC1", "inhibition": "-4.84%"}
{"smiles": "Cc1ccc(S(=O)(=O)NC[C@H]2O[C@@H](n3cnc4c(N)ncnc43)[C@H](O)[C@@H]2O)s1", "inhibition": "-0.852%"}
